In PubChem BioAssay AID1030 (National Center for Advancing Translational Sciences (NCATS), 2008) one finds Potency data, which are given here for 29 compounds.

The campaign covered roughly 220,000 compounds. About 16,000 (7.3%) were called active. Inconclusive results (about 25%) are left out. Calls come from the whole dose curve; as a rule, active = well fitted inhibition curve with a large enough effect (not every such curve was filed as active); inconclusive = small, poorly fitted or top-dose-only effect, or another doubt; inactive = no such curve, though single readings can be large or run the other way. The entries come from a sample that favours actives as a whole. Where a call stands in place of a potency, no number is given.
Potency is the fitted concentration of half-maximal effect.

This experiment deals with Aldehyde dehydrogenase 1A1 (Homo sapiens) (UniProt P00352). Briefly: qHTS Assay for Inhibitors of Aldehyde Dehydrogenase 1 (ALDH1A1). To be noted: Purified ALDH1A1, NADH fluorescence, propionaldehyde substrate; series mostly up to 75.3 µM. (In general: In qHTS, concentration-response curves come from the screen itself.)
Chain of Aldehyde dehydrogenase 1A1 (Homo sapiens) (P00352 whole entry, looked up): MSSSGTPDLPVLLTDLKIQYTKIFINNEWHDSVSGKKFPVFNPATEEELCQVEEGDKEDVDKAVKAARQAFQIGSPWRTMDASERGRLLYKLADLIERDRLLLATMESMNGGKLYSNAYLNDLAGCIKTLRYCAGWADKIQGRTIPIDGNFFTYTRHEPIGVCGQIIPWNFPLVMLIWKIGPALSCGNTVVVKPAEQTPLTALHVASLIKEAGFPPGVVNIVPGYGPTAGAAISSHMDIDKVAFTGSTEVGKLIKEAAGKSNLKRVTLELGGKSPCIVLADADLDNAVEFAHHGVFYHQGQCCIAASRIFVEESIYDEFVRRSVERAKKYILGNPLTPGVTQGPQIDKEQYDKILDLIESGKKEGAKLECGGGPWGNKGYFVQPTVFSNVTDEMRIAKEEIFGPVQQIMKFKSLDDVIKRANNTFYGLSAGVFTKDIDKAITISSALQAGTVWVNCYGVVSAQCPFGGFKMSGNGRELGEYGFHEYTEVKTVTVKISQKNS
`COc1ccc(-c2[nH]ncc2CN(Cc2nccn2C)C(C)C)cc1F`: the Potency entry is “inactive”.

Take `O=C(C1CC1)N1N=C2CCCCC2C1(O)C(F)(F)F` (centres undefined): the Potency result was “inactive”.

With `N#C/C(=C1/CCCN1)c1ccccn1`, the Potency result was “inactive”.

Turning to `NS(=O)(=O)c1ccc(CNC(=O)c2ccc(Cl)cc2[N+](=O)[O-])cc1`, the Potency result is “inactive”.

For `CC/C(Cc1ccccc1)=N/NC(=O)CCn1nnc2ccccc21`, the Potency entry is “inactive”.

On to `Cc1ccccc1NC(=O)Nc1ccccc1N1CCCCC1`, for which the Potency entry is “inactive”.

In the case of `CCCC(=O)NC(=S)Nc1ccc(CN2CCOCC2)cc1`, the Potency entry was “inactive”.

Regarding `CN(C)c1ccc(/C=C/C(=O)c2ccc(C(C)(C)C)cc2)cc1[N+](=O)[O-]`, the Potency result is “inactive”.

In the case of `Cc1cc(=O)[nH]c(=S)[nH]1`, the Potency result is “inactive”.

With `Cn1cccc1Cc1nnc(SCC(=O)NCCc2ccccc2)n1-c1ccc(F)cc1`, the Potency result is “inactive”.

Regarding `COc1ccc(-c2nc(CS(=O)CC(=O)N3CCc4ccccc4C3)c(C)o2)cc1` (centres undefined), the Potency is 25.1 µM (active).

Consider `C=CCOc1c(CNn2cn[nH]c2=S)cccc1OC`, for which the Potency result was “inactive”.

As to `COC(c1ccccc1)c1nnc(CCC(=O)N2CCN(CCOc3ccccc3)CC2)o1` (centres undefined), the Potency entry is “inactive”.

Turning to `CC(Sc1nncn1C)C(=O)Nc1cc(C(F)(F)F)ccc1N1CCOCC1` (centres undefined), the Potency entry was “inactive”.

Turning to `CCCCOc1ccc(C(=O)NN2CCN(C)CC2)cc1`, the Potency entry was “inactive”.

Turning to `CCOc1ccc(C2c3[nH]c4ccccc4c3CCN2Cc2cn(CC)nc2C)cc1` (centres undefined), the Potency result is “inactive”.

On to `Cc1cc(C)n(-c2nc(SCC(=O)N3CCCC3)c3c4c(sc3n2)CCCC4)n1`, for which the Potency is 14.1 µM (active).

Turning to `CCO[C@@H]1OC(C(N)=O)=C[C@H](c2ccc(Br)cc2)[C@H]1CCCO`, the Potency result is “inactive”.

For `COc1cc(OC)nc(N/N=C(\c2ccccc2)c2ccncc2)n1`, the Potency result is “inactive”.

For the compound `O=C(/C=C/c1cccs1)NCc1cccnc1`, the Potency entry is “inactive”.

Take `Fc1cccc(CSc2nnc3ccc(-c4ccncc4)nn23)c1`: the Potency entry is “inactive”.

In the case of `O=C1N/C(=C/c2cccs2)C(=O)N1Cc1ccc(F)cc1`, the Potency entry was “inactive”.

As to `N/C(=N\S(=O)(=O)c1cc(C(F)(F)F)cc(C(F)(F)F)c1)c1cccs1`, the Potency result was “inactive”.

For `COC(=O)CSc1nccc(-c2cccs2)n1`, the Potency entry is “inactive”.

For `Oc1ccc(CNc2ccccc2O)cc1`, the Potency was 3.98 µM (active).

On to `Cc1ccsc1/C=C1\SC(N2CCOCC2)=NC1=O`, for which the Potency is 14.1 µM (active).

`Cn1c(CCC(=O)OCC(=O)NCc2ccccc2Cl)nc(=O)c2ccccc21`: the Potency entry is “inactive”.

With `Cc1ccc(S(=O)(=O)N/N=C\c2cc3c(cc2[N+](=O)[O-])OCO3)cc1`, the Potency is 1.26 µM (active).

Regarding `CCCc1[nH]nc2c1C(c1c(C)nn(-c3ccccc3)c1Cl)C(C#N)=C(N)O2` (centres undefined), the Potency entry is “inactive”.
